Mito fusion act – qHTS Assay for Small Molecule Inhibitors of Mitochondrial Division or Activators of Mitochondrial Fusion; S. cerevisiae fusion-defective mutant growth rescue, CellTiterGlo 48 h; Potency, µM (doses to about 46.1 µM), for inactives: at the top dose growth rescue (activation), actives largely listed as activators; 0.23% of 320,000 active; AID 485298, 2010; note: potency is the fitted concentration of half-maximal effect; % of control where 0% means no effect; nearly all actives have a fitted effect of over 45% in size
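Temperature-sensitive fusion-defective S. cerevisiae (e.g. fzo1-1, mgm1-5) were grown with compound in YPEG medium (3% ethanol, 3% glycerol) for 48 hours at 37C. Growth rescue was measured as viability by CellTiterGlo luminescence after 10 minutes at ambient.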
S-ASM inh – Inhibitors of Secretory Acid Sphingomyelinase (S-ASM): qHTS; 0.006% of 340,000 active; AID 504937, 2011; Potency, µM (highest dose often 57.5 µM), without a hit: at the top dose activity change, negative = inhibition, usual class: inhibitors; placental ASM, HMU-PC fluorogenic substrate, 60 min; Sphingomyelin phosphodiesterase (Homo sapiens), P17405; note: potency is the fitted concentration of half-maximal effect
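Human placenta-derived ASM enzyme was preincubated with compound for 10 minutes at room temperature, then given fluorogenic substrate HMU-PC0 (9 uM final) for 60 minutes at 37 °C; a pH 10 stop preceded fluorescence reading at Ex 386/Em 447 nm.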
IDH1 R132H inh – qHTS for Inhibitors of mutant isocitrate dehydrogenase 1 (IDH1): qHTS. Isocitrate dehydrogenase [NADP] cytoplasmic (Homo sapiens), O75874. IDH1-R132H enzyme, NADPH consumption, diaphorase/resazurin fluorescence. Potency, µM (titrated, usually from 76.6 µM), without a hit: top-dose activity change, negative = inhibition, usual class: inhibitors. 0.093% of 390,000 active. AID 602179, 2012; note: potency is the fitted concentration of half-maximal effect; % is set by controls: 0 for no effect and ±100 for the full control effect; nearly all actives have a fitted effect of over 65% in size
Target sequence (O75874 whole entry R132H, stated change not applied): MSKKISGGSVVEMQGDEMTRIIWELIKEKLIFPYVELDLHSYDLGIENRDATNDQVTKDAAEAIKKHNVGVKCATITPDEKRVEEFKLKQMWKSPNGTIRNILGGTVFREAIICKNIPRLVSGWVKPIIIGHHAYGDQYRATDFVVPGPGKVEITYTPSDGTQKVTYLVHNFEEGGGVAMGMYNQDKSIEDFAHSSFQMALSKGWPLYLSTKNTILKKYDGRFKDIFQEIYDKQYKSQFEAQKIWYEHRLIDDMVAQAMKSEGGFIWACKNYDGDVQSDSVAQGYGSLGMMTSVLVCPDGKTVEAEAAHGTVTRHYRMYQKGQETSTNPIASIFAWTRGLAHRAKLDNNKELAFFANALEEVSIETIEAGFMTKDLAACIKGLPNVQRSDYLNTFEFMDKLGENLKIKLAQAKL
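IDH1-R132H (0.5 ug/mL) preincubated 30 min with compound, then NADPH (0.016 mM) and alpha-KG (2 mM) added; 80 min at RT, pH 7.5. Remaining NADPH coupled via diaphorase/resazurin to fluorescence (540/590 nm); concentration-response curves normalized to no-enzyme control.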
RGS4 inh – Inhibitors of Regulator of G Protein Signaling (RGS) 4: qHTS; Regulator of G-protein signaling 4 (Homo sapiens), P49798; Transcreener GDP fluorescence polarization, RGS4-accelerated GTP hydrolysis; Potency, µM (highest dose often 114 µM), for inactives: top-dose activity change, negative = inhibition, most hits filed as inhibitors; 0.039% of 390,000 active; AID 504845, 2011; note: potency is the fitted concentration of half-maximal effect; % is set by controls: 0 for no effect and ±100 for the full control effect; nearly all actives have a fitted effect of over 75% in size
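MLSMR compounds (23 nl, pin-transferred) preincubated 10 min at room temperature with a 500nM (2x) first reagent, then RGS4 at 900nM (2x) plus Transcreener GDP mix added; fluorescence polarization (620/688 nm) read before and after 90 min at 30 °C.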
ClpP mod – qHTS Assay for Activators of ClpP. 1.9% of 340,000 active. AID 651965, 2013. purified B. subtilis ClpP, FRET peptide cleavage, 20 min. Potency, µM (doses to about 57.5 µM), inactives show top-dose activity change, negative = active. ATP-dependent Clp protease proteolytic subunit (Bacillus subtilis (strain 168)), P80244; active = well fitted falling curve with a large enough effect; inconclusive = small, poorly fitted or top-dose-only effect; inactive = no such curve, though single readings can be large or run the other way; note: potency is the fitted concentration of half-maximal effect; the source files actives as falling curves though it sought activators and does not explain the sign; nearly all actives have a fitted effect of over 65% in size
Target sequence (P80244 whole entry, looked up): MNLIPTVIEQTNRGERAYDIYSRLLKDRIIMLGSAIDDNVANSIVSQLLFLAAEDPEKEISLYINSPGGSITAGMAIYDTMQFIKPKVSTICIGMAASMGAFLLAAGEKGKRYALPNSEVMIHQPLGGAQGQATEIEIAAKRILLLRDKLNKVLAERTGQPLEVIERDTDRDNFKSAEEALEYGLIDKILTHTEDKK
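Purified B. subtilis ClpP, 10 microg/mL final in Tris/HCl pH8 with KCl, BSA, glycerol and Tween-20, cleaved an Abz/nitrotyrosine-quenched decapeptide. Fluorescence (ex 320, em 430) was read at 0 and 20 min at room temperature. Delta was normalized to 5.8 microM ADEP and DMSO/no-enzyme controls.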
LDHA inh – qHTS assay for inhibitors of human lactate dehydrogenase. L-lactate dehydrogenase A chain (Homo sapiens), P00338. purified LDHA, NADH/diaphorase-resazurin fluorescence; stronger effect = lower value. activity change, % (values are at about 110 or 230 µM). 0.15% of 480,000 active. AID 1347041, 2019; in the data active = activity change below about -30%; inconclusive = mostly about -25% to -30%;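 note: plate controls were DMSO wells for no effect and wells without enzyme for full effect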
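Human LDH5 (2 nM) was incubated with 0.06 mM NADH and 0.2 mM pyruvate for 5 min at room temperature in Tris pH 7.4. Remaining NADH was coupled through diaphorase/resazurin, and resorufin fluorescence was read at 0 and 20 min.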
The depositor's hits bear a star; i = inactive; ? = inconclusive; nt = no result given; ! = not confirmed by another sample; [ ] = dose if it differs, or a comment. Only a selection was taken, and hits are over-represented in it overall. Unless noted, calls come from the whole dose curve; as a rule, active = well fitted curve in the direction sought with a large enough effect; inconclusive = small, poorly fitted or top-dose-only effect, or another doubt; inactive = no such curve, though single readings can be large; an effect the other way counts as inactive or inconclusive.

SMILES | Mito fusion act | S-ASM inh | IDH1 R132H inh | RGS4 inh | ClpP mod | LDHA inh
COc1ccc(CNC(=O)c2ccc3c(c2)NC(=O)C(CS(=O)(=O)Cc2ccccc2Cl)N3)cc1 (stereo not drawn) | nt | nt | -14% | -22% | -27% | 0
O=c1[nH]c2cc3c(cc2cc1CN(Cc1cccnc1)Cc1nnnn1Cc1ccco1)OCCO3 | 0% | 50% | 3% | -32% | 14µM* | 7
Cc1ccc(-c2nn(-c3ccccc3)cc2CO)o1 | 3% | 1% | 2% | -33% | 32µM* | -7
O=C1Nc2ccc(I)cc2C1=Cc1cc(Br)c(O)c(Br)c1 | nt | nt | nt | nt | 0% | -12
COc1ccc(NC(=O)c2c(NC(=O)Cc3ccccc3)sc3c2CCCC3)cc1 | nt | nt | 9% | -3% | 28µM* | -5
O=c1c2cc(NC(=S)N3CCC(N4CCCCC4)CC3)ccc2nc2n1CCCCC2 | -5% | 7% | 8% | -3% | 0% | -2
CCOC(=O)c1ccc(N2C(=O)c3n[nH]c(C)c3C2c2ccc(OC)cc2OC)cc1 (stereo not drawn) | -3% | -17% | -17% | -42% | 1% | 0
CCc1nn2c(=O)cc(CN(C)C3CCCCC3)nc2s1 | nt | nt | nt | nt | nt | -2
COc1ccc(OC)c(-n2c(N)c(C(=O)NCC3CCCO3)c3nc4ccccc4nc32)c1 (stereo not drawn) | 3% | i | 2% | -27% | 18µM* | 4
COc1ccc(-n2c(SCC(N)=O)nnc2-c2ccco2)cc1 | 2% | 2% | 0% | -6% | -1% | -6
COc1ccc(-c2nc(-c3cccc(C)c3)nc(Cl)c2C#N)cc1 | 2% | nt | nt | nt | nt | nt
N=c1c(S(=O)(=O)c2ccc(Cl)cc2)cc2c(=O)n3ccccc3nc2n1CC1CCCO1 (stereo not drawn) | 0% | 2% | 4% | -8% | ? | -11
N#Cc1nc(-c2ccc(S(=O)(=O)N3CCCCCC3)cc2)oc1NCc1cccnc1 | nt | nt | nt | nt | nt | -2
Cc1ccccc1CC(=O)NCC1CCCO1 (stereo not drawn) | nt | nt | nt | nt | nt | -7
O=C(Oc1cccccc1=O)c1ccccc1 | 8% | -2% | 1% | -27% | 1% | 1
COCc1nc(-c2ccc(-c3ccccc3)nc2OC)no1 | 10% | 3% | 3% | -15% | ? | 1
Cc1ccc(Oc2nc3ccccc3n3cccc23)cc1 | 11% | -11% | 9% | -16% | 22µM* | -2
O=C(O)c1cccc(N2CCCC2)c1 | 3% | 45% | -1% | -3% | 28µM* | 6
CCn1c(CSc2nc3ccccc3[nH]2)nc2cc(C(=O)O)ccc21 | -4% | 163% | 3% | ? | 35µM* | -30*
Cc1nnc2ccc(N3CCC(C(=O)O)CC3)nn12 | nt | nt | nt | nt | nt | -6
Cc1cc(C(=O)N/N=C/c2cccc(Cl)c2Cl)no1 | -8% | 1% | 1% | 30% | -1% | 0
[Cl][In]([Cl])[Cl] | nt | nt | nt | nt | 1% | -80*
CCOP(=O)(OCC)C(NC(=O)Nc1ccc(Cl)c(Cl)c1)C(N)=O (stereo not drawn) | -4% | -1% | -1% | 28% | 16µM* | -2
CCOC(=O)CCNCc1ccc(F)cc1 | 1% | 10% | 3% | 18% | 18µM* | -7
CN1CCc2c(c(N3CCOCC3)nc3sc(C(=O)Nc4ccccc4)c(N)c23)C1 | nt | nt | nt | nt | nt | 0
SMILES | Mito fusion act | S-ASM inh | IDH1 R132H inh | RGS4 inh | ClpP mod | LDHA inh
O=[N+]([O-])c1ccccc1S(=O)(=O)NC(c1ccccc1)c1cccs1 (stereo not drawn) | nt | nt | nt | nt | nt | -3
COC(=O)C1=CN(CC2CCCO2)C=C(C(=O)OC)C1c1ccccc1C(F)(F)F (stereo not drawn) | 2% | i | 3% | 5% | 32µM* | 1
O=c1[nH]c2ccccc2cc1CN(c1ccccc1)S(=O)(=O)c1ccccc1 | -5% | -3% | 2% | -5% | 32µM* | -3
COc1ccc(-n2nnnc2/C=C/Nc2cc(C(F)(F)F)ccc2OC)cc1 | 3% | 18% | 1% | -20% | 28µM* | -4
COC(=O)C1=C(C)NC2=C(C(=O)CC(C)(C)C2)C1c1cn(Cc2ccc(Br)cc2)nc1-c1ccccc1 (stereo not drawn) | -13% | 371% | -1% | 17% | 32µM* | 0
CCOc1ccc(-c2cc(C)n3nc(C(N)=O)cc3n2)cc1 | -2% | i | -4% | -40% | 16µM* | -5
O=C(Nc1ccc2c(c1)CCC2)c1cc(-c2ccc(F)cc2)nc2ccc(Br)cc12 | nt | nt | nt | nt | nt | 12
Cc1cc(C)cc(NC(=O)C2C3C=CC4(O3)C2C(=O)N(CCCN2CCCC2)C4C(=O)NC2CCCC(C)C2C)c1 (stereo not drawn) | 38% | 2% | 5% | -15% | nt | -3
Cc1ccc(OC(=O)COc2ccccc2)c(-n2nc3ccccc3n2)c1 | 2% | -7% | 9% | 5% | 32µM* | 3
O=C(COC(=O)c1ccccc1-n1cnnn1)c1ccc(Br)cc1 | 2% | nt | 11% | 6% | 16µM* | -4
N#Cc1nc(-c2ccc(COc3ccccc3)o2)oc1N1CCN(c2ccccc2)CC1 | nt | nt | -14% | -14% | 16µM* | -6
COc1cc(OC)cc(C(=O)NCC(=O)OCC(=O)c2cc(C)n(Cc3ccco3)c2C)c1 | 0% | -2% | 9% | -36% | 10µM* | -6
CCCCc1ccc(S(=O)(=O)N/N=C(/C)c2ccncc2)cc1 | -2% | 2% | 1% | -23% | 32µM* | -8
CCc1ccc(S(=O)(=O)c2nnn3c2nc(NCc2cccs2)c2sccc23)cc1 | nt | nt | 0% | 9% | 28µM* | -2
CCOC(=O)Nc1ccc(=O)n(Cc2c(Cl)cccc2Cl)c1 | 0% | 3% | 7% | ? | 28µM* | 0
COc1ccc(C(=O)Nc2ccccc2C(=O)N/N=C/c2ccco2)cc1 | -8% | -1% | 2% | -12% | -2% | -10
COc1ccc2[nH]c(=O)c(CN(Cc3cccnc3)C(=O)Nc3ccccc3)cc2c1 | 13% | 22% | 1% | 21% | 32µM* | -2
CC1=C(c2ccc(C)c(C)c2)S(=O)(=O)N(Cc2ccc(C(=O)NCc3ccccc3F)cc2)C1=O | nt | nt | 19% | 27% | 14µM* | -9
O=C(CSc1nc2[nH]c(=O)cc(O)c2s1)Nc1nncs1 | nt | 6% | 27% | ? | nt | 5
C/C(=C/C(=O)C(F)(F)F)N1CCN(c2ccccc2F)CC1 | nt | nt | nt | nt | nt | -4
Cn1c(=O)c2nc(SCCC(=O)O)n(Cc3ccccc3)c2n(C)c1=O | nt | nt | nt | nt | nt | 5

Source: PubChem BioAssay (National Center for Advancing Translational Sciences (NCATS))
